Results as given in the supplement of paper PMC10849652.
The full data set covers some 8,800 targets. This sample favours those with a hit. About 0.5% of all pairs of compound and target were hits. Values without a mark were called inactive.

Columns and labels:
Assay in all cases: log2 fold change, soluble protein after heating vs DMSO (PISA); higher = thermal stabilisation; K562 lysate, 10 uM; active = over 0.2 and 3.5 SD of the protein, either way, in both replicates (recomputed)
[1] = compound: C=CC(=O)N1CCC[C@@H](n2nc(-c3ccc(Oc4ccccc4)cc3)c3c(N)ncnc32)C1 [ibrutinib]
Outline: (§1)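 Values give the log-two fold change in thermal stability against solvent controls, from duplicates. Crude K562 extract at 1 mg/mL protein, made by dounce homogenisation in PBS pH 7.4 with 1 mM MgCl2, was treated with 10 μM compound for 30 min. After 3 min heating across 48°C-58°C, aliquots were pooled, adjusted to 0.5% NP-40 at 4°C and centrifuged at 21,000xg for 90 min. The supernatant was measured by TMTpro 16plex LC-MS/MS with channel sums equalised.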

[2] = compound: CC(=O)c1cnc2ccc(-c3cc(Cl)c(O)c(Cl)c3)nc2c1N[C@H]1CC[C@H](CN(C)C)CC1
Outline: as §1

[3] = compound: CC(C)C1=C2N=C(C=C(N2N=C1)NCC3=CC=CC=C3)NCCCCCCN
Outline: as §1

[4] = compound: CC1=C(C(CC(=O)N1)C2=CC=C(C=C2)C(F)(F)F)C(=O)NC3=C(C=C4C(=C3)C=NN4)F
Outline: as §1

[5] = compound: CC1=C(C2=C(C=C1)C(=O)C3=CC=CC=C3N2CCCN)C
Outline: as §1

[6] = compound: CC1=CC=C(C=C1)SC2=C3C=C(SC3=CN=C2)C(=O)N
Outline: as §1

[7] = compound: CCCS(=O)(=O)Nc1ccc(F)c(C(=O)c2c[nH]c3ncc(Cl)cc23)c1F
Outline: as §1

[8] = compound: CCN(CCCOc1ccc2c(Nc3cc(CC(=O)Nc4cccc(F)c4)[nH]n3)ncnc2c1)CCOP(=O)(O)O [barasertib]
Outline: as §1

[9] = compound: CC[C@@H]1C(=O)N(C)c2cnc(Nc3ccc(C(=O)N[C@H]4CC[C@H](N5CCN(CC6CC6)CC5)CC4)cc3OC)nc2N1C(C)C [volasertib]
Outline: as §1

[10] = compound: CN1CCN(CCOc2cc(OC3CCOCC3)c3c(Nc4c(Cl)ccc5c4OCO5)ncnc3c2)CC1 [saracatinib]
Outline: as §1

[11] = compound: CC(C)(C)Cn1c(N)nc2ccc(-c3[nH]c(C(C)(C)C)nc3-c3ccc(F)cc3)nc21 [ralimetinib]
Outline: as §1

[12] = compound: CC(C)(O)CC(=O)NCCn1ccc2ncnc(Nc3ccc(Oc4cccc(C(F)(F)F)c4)c(Cl)c3)c21
Outline: as §1

[13] = compound: CC1=C(C=C(C=C1)NC(=O)C2=CC(=CC=C2)C(C)(C)C#N)NC3=CC4=C(C=C3)N=CN(C4=O)C
Outline: as §1

[14] = compound: CC1=C(C=C(C=C1)NC(=O)C2=CC(=CC=C2)N(C)C)NC(=O)C3=CC=C(C=C3)O
Outline: as §1

[15] = compound: CCCS(=O)(=O)Nc1ccc(F)c(C(=O)c2c[nH]c3ncc(-c4ccc(Cl)cc4)cc23)c1F [vemurafenib]
Outline: as §1

[16] = compound: CC[C@@H]1C(=O)N(C)c2cnc(Nc3ccc(C(=O)NC4CCN(C)CC4)cc3OC)nc2N1C1CCCC1
Outline: as §1

[17] = compound: CCn1c(C(=O)N(C2CC2)C2CC2)cc2c3c(ncn3C)c(Nc3cc(C)n(C)n3)nc21
Outline: as §1

[18] = compound: CCn1cc(-c2ccnc3[nH]c(-c4cccc(CN(C)C)c4)cc23)c(-c2ccc(NC(=O)N(C)C)cc2)n1
Outline: as §1

[19] = compound: CN1CCC(CNc2ccc3ncc(-c4cccc(OC(F)(F)F)c4)n3n2)CC1
Outline: as §1

[20] = compound: CN1CCN(c2nc(C3=C(c4c[nH]c5ccccc45)C(=O)NC3=O)c3ccccc3n2)CC1 [sotrastaurin]
Outline: as §1

Chain of UniProt Q8N3R9 (Q8N3R9 whole entry, looked up): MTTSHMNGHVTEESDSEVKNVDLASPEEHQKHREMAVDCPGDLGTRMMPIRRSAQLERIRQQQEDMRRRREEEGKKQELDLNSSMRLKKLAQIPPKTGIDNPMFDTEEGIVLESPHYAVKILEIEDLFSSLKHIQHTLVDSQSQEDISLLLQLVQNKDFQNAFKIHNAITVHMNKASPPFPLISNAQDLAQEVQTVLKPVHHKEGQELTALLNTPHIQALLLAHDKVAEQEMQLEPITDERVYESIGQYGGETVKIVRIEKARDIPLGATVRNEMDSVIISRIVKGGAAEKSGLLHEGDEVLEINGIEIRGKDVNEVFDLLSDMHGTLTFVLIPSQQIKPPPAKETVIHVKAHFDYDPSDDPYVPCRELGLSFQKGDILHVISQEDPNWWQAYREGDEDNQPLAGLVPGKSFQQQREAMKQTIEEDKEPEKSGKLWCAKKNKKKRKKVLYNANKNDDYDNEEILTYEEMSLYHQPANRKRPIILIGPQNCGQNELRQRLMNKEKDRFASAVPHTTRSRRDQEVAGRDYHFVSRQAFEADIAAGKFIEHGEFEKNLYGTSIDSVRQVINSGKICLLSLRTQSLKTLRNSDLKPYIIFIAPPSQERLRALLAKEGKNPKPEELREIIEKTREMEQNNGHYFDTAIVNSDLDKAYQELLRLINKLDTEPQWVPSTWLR
Chain of UniProt O75970 (O75970 whole entry, looked up): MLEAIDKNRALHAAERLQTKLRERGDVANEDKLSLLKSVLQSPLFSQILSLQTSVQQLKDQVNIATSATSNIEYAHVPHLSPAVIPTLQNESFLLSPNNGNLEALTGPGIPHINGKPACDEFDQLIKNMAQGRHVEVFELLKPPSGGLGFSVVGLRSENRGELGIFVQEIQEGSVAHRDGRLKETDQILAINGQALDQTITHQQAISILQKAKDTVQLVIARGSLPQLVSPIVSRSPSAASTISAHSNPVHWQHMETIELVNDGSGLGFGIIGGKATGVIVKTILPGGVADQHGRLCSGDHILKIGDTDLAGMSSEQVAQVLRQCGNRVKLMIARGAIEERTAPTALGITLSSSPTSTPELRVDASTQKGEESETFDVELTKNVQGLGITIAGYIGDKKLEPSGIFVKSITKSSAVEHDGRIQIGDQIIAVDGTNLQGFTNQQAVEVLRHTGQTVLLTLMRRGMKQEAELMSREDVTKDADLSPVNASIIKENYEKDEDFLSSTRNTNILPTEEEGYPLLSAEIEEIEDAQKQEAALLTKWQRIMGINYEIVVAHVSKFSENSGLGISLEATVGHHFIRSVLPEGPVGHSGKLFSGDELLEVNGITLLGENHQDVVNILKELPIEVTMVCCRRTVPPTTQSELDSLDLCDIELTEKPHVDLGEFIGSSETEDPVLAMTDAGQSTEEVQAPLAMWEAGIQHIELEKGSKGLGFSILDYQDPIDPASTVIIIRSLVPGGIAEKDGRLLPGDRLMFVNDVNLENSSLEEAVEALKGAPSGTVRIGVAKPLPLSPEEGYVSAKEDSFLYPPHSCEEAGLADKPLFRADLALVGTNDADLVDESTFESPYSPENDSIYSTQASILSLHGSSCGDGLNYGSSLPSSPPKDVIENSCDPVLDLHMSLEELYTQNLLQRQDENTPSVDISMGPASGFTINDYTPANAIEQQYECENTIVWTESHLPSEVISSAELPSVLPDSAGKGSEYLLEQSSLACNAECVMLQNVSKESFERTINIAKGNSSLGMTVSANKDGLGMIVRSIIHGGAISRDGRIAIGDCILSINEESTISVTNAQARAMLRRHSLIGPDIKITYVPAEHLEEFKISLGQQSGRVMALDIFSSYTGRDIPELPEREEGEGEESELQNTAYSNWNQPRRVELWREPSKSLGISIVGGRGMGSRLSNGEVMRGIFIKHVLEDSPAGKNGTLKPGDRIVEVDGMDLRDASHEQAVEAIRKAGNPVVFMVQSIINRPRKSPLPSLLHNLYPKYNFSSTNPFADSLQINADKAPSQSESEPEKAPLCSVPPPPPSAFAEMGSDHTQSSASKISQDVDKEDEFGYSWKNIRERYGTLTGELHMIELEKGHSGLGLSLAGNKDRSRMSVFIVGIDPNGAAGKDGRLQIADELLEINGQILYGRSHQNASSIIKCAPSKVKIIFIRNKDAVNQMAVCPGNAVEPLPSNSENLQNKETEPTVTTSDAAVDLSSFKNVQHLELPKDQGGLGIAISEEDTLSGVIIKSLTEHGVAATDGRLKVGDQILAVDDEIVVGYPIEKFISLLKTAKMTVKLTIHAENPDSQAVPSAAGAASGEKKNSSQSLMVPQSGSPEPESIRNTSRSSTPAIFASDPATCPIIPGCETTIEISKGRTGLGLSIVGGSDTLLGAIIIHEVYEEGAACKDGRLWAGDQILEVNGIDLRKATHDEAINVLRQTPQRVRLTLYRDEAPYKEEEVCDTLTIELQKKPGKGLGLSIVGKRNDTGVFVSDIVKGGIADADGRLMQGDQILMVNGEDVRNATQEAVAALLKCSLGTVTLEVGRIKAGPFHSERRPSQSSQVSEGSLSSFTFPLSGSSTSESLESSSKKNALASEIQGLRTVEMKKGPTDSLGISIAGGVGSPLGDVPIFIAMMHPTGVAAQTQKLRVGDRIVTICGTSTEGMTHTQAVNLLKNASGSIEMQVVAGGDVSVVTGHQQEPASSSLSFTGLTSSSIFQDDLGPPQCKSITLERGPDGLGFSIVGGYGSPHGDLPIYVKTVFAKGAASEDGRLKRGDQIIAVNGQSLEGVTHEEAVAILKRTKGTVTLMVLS
Chain of UniProt O60337 (O60337 whole entry, looked up): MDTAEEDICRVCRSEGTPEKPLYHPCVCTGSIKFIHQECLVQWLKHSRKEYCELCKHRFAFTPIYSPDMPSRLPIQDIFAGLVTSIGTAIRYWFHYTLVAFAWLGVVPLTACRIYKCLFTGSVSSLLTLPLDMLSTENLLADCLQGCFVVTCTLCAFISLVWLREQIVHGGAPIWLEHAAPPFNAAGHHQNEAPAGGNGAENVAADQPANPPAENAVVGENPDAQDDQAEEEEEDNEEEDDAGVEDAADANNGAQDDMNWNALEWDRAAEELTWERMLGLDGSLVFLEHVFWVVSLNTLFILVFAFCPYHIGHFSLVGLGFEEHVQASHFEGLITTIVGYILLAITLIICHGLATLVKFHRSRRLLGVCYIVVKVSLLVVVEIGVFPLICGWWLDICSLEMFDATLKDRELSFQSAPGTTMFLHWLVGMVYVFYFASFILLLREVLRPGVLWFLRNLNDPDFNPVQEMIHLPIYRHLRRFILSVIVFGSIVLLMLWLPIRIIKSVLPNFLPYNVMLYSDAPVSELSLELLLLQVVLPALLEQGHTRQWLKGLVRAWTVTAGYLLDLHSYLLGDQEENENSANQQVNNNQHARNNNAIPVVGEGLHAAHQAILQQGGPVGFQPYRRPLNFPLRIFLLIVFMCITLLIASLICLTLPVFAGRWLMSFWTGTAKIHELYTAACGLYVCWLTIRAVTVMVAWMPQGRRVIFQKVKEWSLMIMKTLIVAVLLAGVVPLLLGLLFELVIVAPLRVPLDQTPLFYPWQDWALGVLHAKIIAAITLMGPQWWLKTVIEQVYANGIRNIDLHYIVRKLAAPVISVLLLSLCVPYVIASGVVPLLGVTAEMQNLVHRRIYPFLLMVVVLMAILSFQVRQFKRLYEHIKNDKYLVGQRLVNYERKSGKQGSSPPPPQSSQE
Chain of UniProt Q00987 (Q00987 whole entry, looked up): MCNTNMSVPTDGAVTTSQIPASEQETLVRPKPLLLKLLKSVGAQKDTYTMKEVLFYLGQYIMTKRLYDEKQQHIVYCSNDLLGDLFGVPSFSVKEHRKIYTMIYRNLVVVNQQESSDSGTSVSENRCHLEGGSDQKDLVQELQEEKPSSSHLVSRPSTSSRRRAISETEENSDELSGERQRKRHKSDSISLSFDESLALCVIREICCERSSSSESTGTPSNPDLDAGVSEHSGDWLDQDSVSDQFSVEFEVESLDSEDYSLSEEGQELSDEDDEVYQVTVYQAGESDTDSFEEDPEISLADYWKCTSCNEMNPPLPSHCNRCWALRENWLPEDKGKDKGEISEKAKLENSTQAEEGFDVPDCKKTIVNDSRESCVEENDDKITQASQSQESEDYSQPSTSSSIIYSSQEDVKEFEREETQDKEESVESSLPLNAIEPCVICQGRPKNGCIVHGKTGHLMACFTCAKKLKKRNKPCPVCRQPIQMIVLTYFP
Chain of UniProt Q8TC05 (Q8TC05 whole entry, looked up): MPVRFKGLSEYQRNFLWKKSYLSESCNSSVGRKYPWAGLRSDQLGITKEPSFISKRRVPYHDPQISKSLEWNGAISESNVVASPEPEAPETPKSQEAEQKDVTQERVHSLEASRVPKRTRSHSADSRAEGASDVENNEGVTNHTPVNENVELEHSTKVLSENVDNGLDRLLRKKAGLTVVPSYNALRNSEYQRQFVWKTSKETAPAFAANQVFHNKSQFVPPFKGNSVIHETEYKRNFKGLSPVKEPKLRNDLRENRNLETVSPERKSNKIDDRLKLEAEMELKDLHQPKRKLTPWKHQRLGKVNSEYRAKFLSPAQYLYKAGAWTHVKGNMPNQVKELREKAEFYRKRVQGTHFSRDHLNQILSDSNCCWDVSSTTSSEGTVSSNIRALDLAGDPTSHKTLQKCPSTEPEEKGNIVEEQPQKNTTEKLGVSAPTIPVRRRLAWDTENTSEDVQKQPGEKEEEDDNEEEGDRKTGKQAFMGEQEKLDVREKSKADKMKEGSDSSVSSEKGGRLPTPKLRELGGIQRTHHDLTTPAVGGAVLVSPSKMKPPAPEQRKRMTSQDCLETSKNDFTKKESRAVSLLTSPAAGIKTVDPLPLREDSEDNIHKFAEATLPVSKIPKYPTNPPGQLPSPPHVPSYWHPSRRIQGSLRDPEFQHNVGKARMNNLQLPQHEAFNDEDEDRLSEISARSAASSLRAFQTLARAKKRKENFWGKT

Target	log2 fold change [1]	log2 fold change [2]	log2 fold change [3]	log2 fold change [4]	log2 fold change [5]	log2 fold change [6]	log2 fold change [7]	log2 fold change [8]	log2 fold change [9]	log2 fold change [10]	log2 fold change [11]	log2 fold change [12]	log2 fold change [13]	log2 fold change [14]	log2 fold change [15]	log2 fold change [16]	log2 fold change [17]	log2 fold change [18]	log2 fold change [19]	log2 fold change [20]
KIF21A (UniProt H0YI78)	-0.187	-0.073	-0.006	0.107	0.017	0.031	0.017	-0.198	-0.008	-0.151	–	–	–	–	–	–	–	–	–	–
MARF1 (UniProt Q9Y4F3)	0.027	–	-0.045	-0.021	0.037	–	–	0.051	–	0.027	0.034	-0.042	0.004	0.01	-0.093	-0.059	0.007	-0.027	-0.059	0
MDM1 (UniProt Q8TC05)	–	-0.006	-0.029	-0.027	0.022	-0.079	0.053	–	0.024	0.013	0.037	-0.054	–	-0.019	0.024	-0.05	0.075	-1.5 (active)	0.512 (active)	–
MAPK3 (UniProt H0YEX6)	–	–	–	0.029	–	–	–	–	–	–	–	–	–	–	–	–	–	–	–	–
LRRC9 (UniProt Q6ZRR7)	–	–	–	–	–	–	–	–	–	–	–	–	0.042	–	-0.011	-0.022	–	-0.25	0.131	0.01
MDM2 isoform 11 (UniProt Q00987)	-0.071	–	-0.006	–	–	–	–	-0.238	–	–	0.038	-0.08	-0.074	0.076	-0.035	–	-0.03	0.024	-0.038	0.053
MARCHF6 (UniProt O60337)	-0.395 (active)	-0.021	-0.012	0.014	0.101	0.032	0.052	0.233	0.078	-0.13	–	–	0.004	–	0.043	0.038	–	-0.023	0.013	0.034
MPDZ (UniProt O75970)	–	0.264	-0.015	-0.173	0.062	-0.029	0.03	–	-0.026	0.088	0.024	-0.157	0.057	0.076	0.059	0	-0.115	0.129	-0.017	0.209
MPP5 (UniProt Q8N3R9)	0	–	-0.079	-0.082	-0.067	–	–	-0.058	–	-0.04	0.019	-0.063	0.017	0.014	-0.029	-0.011	0.042	-0.084	-0.038	-0.006
